Bioassay records: PubChem, several laboratories
LGR2 antag = inhibitors of bursicon-induced LGR2 CRE-luciferase signal, primary screen, cell-based, HEK293, CRE-luciferase reporter, bursicon stimulation. 0.35% of 380,000 active. bursicon-stimulated, 4 h. inhibition, % at 9.99 µM. AID 720647, 2013;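 active = drop in luminescence signal, shown as inhibition above about 50% in the replicate tests, limit read from the data, passing the limit was not always enough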;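 note: agonist challenge used bursicon conditioned medium at about half maximal strength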
SENP7 inh = SENP7 protease inhibitors, primary screen, biochemical, luminescence, uHTS; 1.5% of 330,000 active; recombinant SENP7, Z-RLRGG-aminoluciferin luminescence, 40 min; Sentrin-specific protease 7 (Homo sapiens), Q9BQF6; inhibition, % at 5 µM;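 active = inhibition above about 50% at the single test dose, limit read from the data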;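 note: plate controls were DMSO with enzyme for no effect and no enzyme buffer wells for full effect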
HSP90 refold inh = HSP90 inhibitors, primary screen, cell lysate, luminescence | Heat shock protein HSP 90 (rabbit reticulocyte lysate; luciferase refolding) | Rabbit reticulocyte lysate, luciferase refolding luminescence, 3 h | inhibition, % at 5.6 µM | 0.91% of 290,000 active;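 active = inhibition above the screen-wide mean plus 3 SD, computed separately per campaign, cut at about 16% in these data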;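 note: 0% = DMSO wells and 100% = 60 µM geldanamycin wells; inhibitors lower the luminescence because luciferase stays unfolded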
SENP8 block-1 = SENP8 protease inhibitors, primary screen, biochemical, luminescence | Sentrin-specific protease 8 (Homo sapiens), Q96LD8 | purified SENP8, Z-RLRGG-aminoluciferin cleavage | inhibition, % at 10 µM | 1.2% of 330,000 active; in the data active = inhibition above about 50%
SENP6 block = SENP6 protease inhibitors, primary screen, biochemical, luminescence, uHTS; Sentrin-specific protease 6 (Homo sapiens), Q9GZR1; 1.8% of 330,000 active; Recombinant SENP6 catalytic domain, aminoluciferin luminescence; AID 2599, 2010; inhibition, % at 10 µM;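 active = inhibition above about 50% at the single tested dose, limit read from the data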;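 note: plate controls were DMSO wells with enzyme for no effect and DMSO wells lacking enzyme for full effect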
Target sequence (Q9GZR1 628-1112 limits assumed): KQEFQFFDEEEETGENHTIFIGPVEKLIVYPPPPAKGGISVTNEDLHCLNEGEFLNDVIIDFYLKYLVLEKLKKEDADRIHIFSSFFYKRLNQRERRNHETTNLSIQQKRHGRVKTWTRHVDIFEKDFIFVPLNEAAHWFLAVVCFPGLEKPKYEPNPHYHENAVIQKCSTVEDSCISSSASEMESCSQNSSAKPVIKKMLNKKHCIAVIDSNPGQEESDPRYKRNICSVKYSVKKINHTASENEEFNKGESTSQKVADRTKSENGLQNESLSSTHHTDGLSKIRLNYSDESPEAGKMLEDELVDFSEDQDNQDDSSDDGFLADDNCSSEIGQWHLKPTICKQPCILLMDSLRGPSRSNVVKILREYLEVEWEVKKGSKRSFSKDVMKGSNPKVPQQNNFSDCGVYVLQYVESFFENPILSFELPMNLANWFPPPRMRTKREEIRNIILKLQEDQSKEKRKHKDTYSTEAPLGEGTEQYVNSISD
SENP8 block-2 = human SENP8 protease inhibitors, primary screen, biochemical, fluorescence, Nedd8 protein substrate, uHTS; Sentrin-specific protease 8 (Homo sapiens), Q96LD8; recombinant SENP8; inhibition, % at 20 µM; 0.64% of 360,000 active; AID 602440, 2012; in the data active = inhibition mostly above about 40%, no sharp cut-off; inactive = mostly below about 27%
SENP8 conf = SENP8 protease inhibitors, retest, confirmation, biochemical, luminescence, single concentration; shares compounds with SENP7 inh; Recombinant SENP8, Z-RLRGG-aminoluciferin luminescence, 60 min; inhibition, % at 12.5 µM; 40% of 6,200 active;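 active = mean inhibition across replicates above about 50%, limit read from the data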
SENP6 conf = SENP6 protease inhibitors, confirmation, biochemical, luminescence, single concentration. shares compounds with SENP7 inh. recombinant SENP6, Z-RLRGG-aminoluciferin luminescence. inhibition, % at 12.5 µM. 58% of 6,200 active. AID 488915, 2010
SENP7 confirm = SENP7 protease inhibitors, retest, confirmation, biochemical, luminescence, single concentration; shares compounds with SENP7 inh; 69% of 6,200 active; recombinant SENP7, Z-RLRGG-aminoluciferin luminescence, 40 min; inhibition, % at 12.5 µM
Casp3 select = caspase-3 protease inhibitors, confirmation, selectivity assay for SENP inhibitor project, biochemical, single concentration. purified caspase-3, Z-DEVD-aminoluciferin luminescence, 60 min. shares compounds with SENP7 inh. inhibition, % at 12.5 µM. 60% of 6,200 active. AID 488918, 2010;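 active = mean inhibition above about 50%, limit read from the data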;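 note: plate controls were enzyme with DMSO for no effect and wells without caspase-3 for full effect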
Target sequence (P42574 28-227 limits assumed): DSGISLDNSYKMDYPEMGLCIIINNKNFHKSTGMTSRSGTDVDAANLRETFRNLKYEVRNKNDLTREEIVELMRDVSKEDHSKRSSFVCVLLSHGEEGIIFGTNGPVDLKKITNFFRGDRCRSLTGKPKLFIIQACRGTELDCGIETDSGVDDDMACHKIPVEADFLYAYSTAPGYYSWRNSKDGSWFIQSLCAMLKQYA
Luc interf = counter-screen for SENP inhibitors: luminescence interference; 39% of 6,200 active; AID 488919; Pre-incubated SENP8/Z-RLRGG-aminoluciferin, luciferase luminescence interference; inhibition, % at 12.5 µM; shares compounds with SENP7 inh;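 active = mean inhibition above about 50% when retested at one dose, limit read from the data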;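 note: plate controls were DMSO wells with completed reaction for no effect and substrate without enzyme for full effect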
An asterisk follows results filed as active; ? = inconclusive; · = no result shown. Only some compounds are listed: those with a hit (about 2.3% of all), similar ones and a draw of the others.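 Rule for the calls, unless noted: active = mean inhibition above about 50% in the one-dose retest (limit read from the data); inactive = the rest.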

SMILES	LGR2 antag	SENP7 inh	HSP90 refold inh	SENP8 block-1	SENP6 block	SENP8 block-2	SENP8 conf	SENP6 conf	SENP7 confirm	Casp3 select	Luc interf
O=C(Nc1nc2c(s1)CCCC2)C1COc2ccccc2O1 (stereo not drawn)	80*	59*	51*	59*	67*	20	75*	73*	92*	67*	32
C[C@@H]1CCCCO[C@@H](CN(C)C(=O)Cc2ccccc2)[C@@H](C)CN([C@@H](C)CO)C(=O)c2cc(NS(C)(=O)=O)ccc2O1	-3	·	·	·	·	·	·	·	·	·	·
CO[C@H]1CN(C)C(=O)c2ccc(NC(C)=O)cc2OC[C@H](C)N(CCc2ccccc2)C[C@@H]1C	21	·	·	·	·	·	·	·	·	·	·
Cc1noc(C)c1S(=O)(=O)N(C)C[C@H]1Oc2ccc(NC(=O)Nc3ccc(C(F)(F)F)cc3)cc2CC(=O)N([C@@H](C)CO)C[C@@H]1C	-5	·	·	·	·	·	·	·	·	·	·
c1ccc(-c2nnc(-c3ccccc3)nn2)cc1	-35	96*	-2	83*	88*	28	8	13	26	36	29
Cc1ccc2c(c1)COc1c3ccc(C(=O)NCC4CC4)cc3nn1-2	-54	-2	·	0	0	-327	·	·	·	·	·
O=C(Nc1ccc(N2CCCC2)cc1)c1cccc(Cl)c1	-20	94*	8	87*	88*	30	3	56*	51*	73*	9
O=C(Nc1ccc(Cl)cc1)Nc1ccccc1C(=O)NCc1ccco1	-22	96*	4	84*	91*	-115	80*	81*	99*	78*	78*
COc1c(OC(C)=O)ccc(/C=C/c2ccc3cccc(OC)c3n2)c1[N+](=O)[O-]	-39	-1	-1	17	29	12	·	·	·	·	·
O=C(Nc1cccnc1)c1sc2cccc(F)c2c1Cl	-31	-10	-3	-5	-25	1	·	·	·	·	·
O=C(C[C@@H]1C[C@H]2c3cc(NC(=O)CC4CC4)ccc3O[C@H]2[C@@H](CO)O1)NCCc1ccccc1	2	·	·	·	·	·	·	·	·	·	·
COc1ccc(C[C@@H]2OC3(C=CC(=O)C=C3)O[C@H]2Cc2ccc(OC)cc2)cc1	·	·	·	·	·	-2	·	·	·	·	·
CCOc1ccc(-n2nc3ccc(N)cc3n2)cc1	·	41	2	79*	86*	-429	85*	45	1	2	66*
Cc1ccc(NC(=O)c2ccc3nsnc3c2)c(Cl)c1	?	81*	10	49	62*	-10	25	13	17	22	-5
COc1ccc(C(=O)Nn2c(C)nc3ccccc3c2=O)cc1	8	-5	7	4	-6	5	·	·	·	·	·
NC(=O)C1CCN(C2=C(NS(=O)(=O)c3ccccc3)C(=O)c3ccccc3C2=O)CC1	-3	16	3	14	3	36	·	·	·	·	·
O=C(C[C@H]1C=C[C@@H](NC(=O)NC2CCCCC2)[C@H](CO)O1)NCc1ccc(F)cc1	5	·	·	·	·	·	·	·	·	·	·
O=C(Nc1ccc(Cl)cc1)c1ccc2c(c1)OCO2	·	76*	10	37	73*	22	37	54*	88*	74*	18
Oc1ccccc1-c1nnco1	-1	·	·	·	·	-89	·	·	·	·	·
O=[N+]([O-])c1ccc2nc(-c3ccc(Cl)cc3)[nH]c2c1	-100	63*	-2	54*	75*	-385	68*	72*	87*	50*	49
Cc1ccc2oc(-c3cccc(NC(=S)NC(=O)/C=C/c4ccco4)c3)nc2c1	11	18	8	56*	57*	-17	-24	-8	4	16	11
CCC(=O)N(C)C[C@H]1Oc2ncc(-c3ccc(C)cc3)cc2C(=O)N([C@@H](C)CO)C[C@H]1C	-24	·	·	·	·	·	·	·	·	·	·
Cn1sc(NC(=O)c2cccc(Cl)c2)nc1=O	·	70*	1	65*	69*	9	11	72*	92*	82*	72*
COc1ccc2c3c([nH]c2c1)[C@H](CO)N(Cc1nccs1)CC31CN(C(=O)C2CC2)C1	-2	·	·	·	·	·	·	·	·	·	·
CN(C)c1ccc(/C=N/NC(=O)c2ccnn2C)cc1	-47	98*	3	91*	95*	-252	90*	90*	98*	95*	88*
SMILES	LGR2 antag	SENP7 inh	HSP90 refold inh	SENP8 block-1	SENP6 block	SENP8 block-2	SENP8 conf	SENP6 conf	SENP7 confirm	Casp3 select	Luc interf
O=C(Nc1ccc(NC(=O)c2ccc(Cl)cc2Cl)cc1)c1ccc2c(c1)OCO2	4	-7	4	-1	-11	-64	·	·	·	·	·
COc1ccc2cc(-c3ccn[nH]3)ccc2c1	-64	59*	-3	45	66*	4	32	53*	84*	45	64*
Cc1ccc(NC(=S)NC(=O)C2CCCC2)cc1C	-65	-10	-4	6	-7	13	·	·	·	·	·
Cc1ccccc1C=O	9	-2	·	10	-9	5	·	·	·	·	·
Cc1cc(C(=O)COC(=O)c2cccc(NS(C)(=O)=O)c2)c(C)n1CC1CCCO1 (stereo not drawn)	27	1	·	-4	-24	-19	·	·	·	·	·
O=C(O)c1ccc(-c2noc(-c3cccc(Cl)c3)n2)cc1	2	97*	·	98*	97*	11	98*	99*	102*	98*	95*
C[C@H]1CCCCO[C@H](CN(C)C(=O)Nc2ccc3c(c2)OCO3)[C@@H](C)CN([C@@H](C)CO)C(=O)c2cc(NC(=O)c3ccncc3)ccc2O1	0	·	·	·	·	·	·	·	·	·	·
CCOC(=O)c1cc(-c2ccccc2)sc1NC(=O)c1ccc(OC)cc1	·	1	-1	-10	-10	·	·	·	·	·	·
O=C(NCc1ccccc1)C12CC3CC(CC(C3)C1)C2	·	-3	2	-12	-17	5	·	·	·	·	·
